PubChem BioAssay
Where “and” joins values, the source holds several entries; their conditions need not be identical. Identical values can stand only once. Calls of active or inactive are those of the source.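 How the source made its calls: active means compounds whose cell count with miR-34 switched on is under 0.7 times the count with it off; inactive means the rest.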

Test: viability loss with induced miR-34 in A549 – imaging, A549 dox-inducible miR-34, nuclei and caspase counts, primary screen (AID 1347080); further: test concentration not given here
Conditions: A549 miR-34 inducible, Hoechst nuclei count, 48 h; stronger effect = lower value
For `CCOC(=O)CN1C(=O)CC(C[C@@H](O)C2C[C@@H](C)C[C@H](C)C2=O)CC1=O` (stereo not given in full), the fold change was 1.01 (inactive). In the case of `CC1(O)C[C@@]23C[C@@H](O)[C@@]4(O)[C@@H](C[C@H](O)C4(C)C)[C@](C)(O)[C@@H]2CCC1[C@H]3O` (stereo not given in full), the fold change is reported as 0.932 (inactive). In the case of `COC[C@H]([C@@H](O)[C@@H](O)C(=O)NCC[C@@H](C)c1nc(/C=C/C[C@H]2OC3(C[C@H](O)[C@H]2C)OC([C@@H](C[C@@H](O)[C@@H](C)[C@@H](O)[C@@H](C)/C=C(C)/C(C)=C/C=C/C(C)=C\C#N)OC)[C@@H](OP(=O)(O)O)C3(C)C)co1)N(C)C` (stereo not given in full), the fold change is reported as 0.801 (inactive). For `C=C(C)[C@H]1O[C@H]2CC[C@@]3(C)[C@@](O)(CC[C@H]4[C@@H]5OC(C)(C)[C@H]6C[C@@H]7C(=C)Cc8c(Cl)cc9[nH]c(c5c9c8[C@@]76O)[C@@]43C)[C@]23O[C@@H]3[C@H]1O`, the fold change was 1.28 (inactive). With `O=C(CCC/C=C\C[C@@H]1[C@@H](/C=C/[C@@H](O)COc2cccc(C(F)(F)F)c2)[C@H](O)C[C@@H]1O)NC(CO)CO` the fold change was 0.98 (inactive).

Same assay, conditions: A549 miR-34 inducible, Hoechst nuclei count, 48 h; stronger effect = lower value; cell number ratio, induced over uninduced
With `CCCCC/C=C\C/C=C\C/C=C\C/C=C\CCCC(=O)OCCN` the fold change was 0.993 (inactive). For `CCCCCCCC/C=C\CCCCCCCC(=O)Nc1ccccc1`, the fold change was 1.04 (inactive). With `Cc1cc(C(C#N)c2ccc(Cl)cc2)c(Cl)cc1NC(=O)c1cc(I)cc(I)c1O` (stereo not given) the fold change was 0.964 (inactive) and 0.906 (inactive) and 0.861 (inactive). In the case of `CCCCC/C=C\C/C=C\C/C=C\C/C=C\CCCC(=O)N[C@@H](C)CO`, the fold change is reported as 1.04 (inactive). In the case of `N[C@H]1C[C@@H]1c1ccccc1`, the fold change is reported as 0.985 (inactive). In the case of `CCCCC/C=C\C/C=C\C/C=C\C/C=C\CCCC(=O)N(C)C`, the fold change is reported as 0.925 (inactive). For `COc1cc(CNC(=O)CCCCCCC(C)C)c(I)cc1O`, the fold change was 1.02 (inactive). In the case of `CCCCCC(/C=C/C=O)OO` (stereo not given), the fold change is reported as 0.987 (inactive). In the case of `CCCCC/C=C\C/C=C\C/C=C\C/C=C\CCCC(=O)NCCCC(=O)O`, the fold change is reported as 0.955 (inactive). With `CCNC(=O)[C@H]1O[C@@H](n2cnc3c(N)ncnc32)[C@@H](O)C1O` (stereo not given in full) the fold change was 0.967 (inactive). For `C=C1[C@@H](O)[C@@H]2O[C@@]3(CCC2O[C@@H]1[C@@H](O)C[C@H](C)C1O[C@@]2(CCCCO2)CC[C@H]1C)CC[C@H](/C=C/[C@@H](C)[C@@H]1CC(C)=C[C@@]2(O[C@H](C[C@@](C)(O)C(=O)O)CC[C@H]2O)O1)O3` (stereo not given in full), the fold change was 0.897 (inactive). In the case of `CCCCCCCCCCCCCCCC(=O)OC[C@H](COP(=O)([O-])OCC[N+](C)(C)C)OC(=O)CCCC=O`, the fold change is reported as 0.934 (inactive). In the case of `C=C(C)[C@@H]1CCC(C)=C[C@H]1c1c(OC)cc(CCCCC)cc1OC`, the fold change is reported as 0.935 (inactive). For `CCCCC/C=C\C/C=C\C/C=C\C/C=C\CCCC(=O)N[C@H](C)COP(=O)(O)O`, the fold change was 1.03 (inactive). With `CCCCC/C=C\C/C=C\C/C=C\C/C=C\CCCC(=O)Nc1ccc([N+](=O)[O-])cc1` the fold change was 1.04 (inactive). In the case of `CCCC(=O)N[C@H]1CCOC1=O`, the fold change is reported as 0.907 (inactive). In the case of `CCCCC/C=C\C/C=C\C/C=C\C/C=C\CCCC(=O)NCCS(=O)(=O)O`, the fold change is reported as 0.96 (inactive). With `CNCCCCCCN(C)N(O)N=O` the fold change was 0.998 (inactive). With `C[C@H](CCC(=O)O)C[C@H](C)C[C@H](C)C(=O)/C=C(\O)[C@H](C)C[C@H](C)C/C=C/[C@@H](C)[C@@H](O)[C@@H](C)[C@@H](O)C[C@@H]1CC[C@@](C)([C@H]2CC[C@@](C)([C@@H](C)O)O2)O1` the fold change was 0.679 (active). In the case of `CCCCC/C=C\C/C=C\C/C=C\C/C=C\CCCC(=O)O[C@H](COC(=O)CCCCCCCCCCCCCCCCC)COP(=O)([O-])OCC[N+](C)(C)C`, the fold change is reported as 0.924 (inactive). For `COC(C/C=C/C=C/CC/C=C\CC(C)/C=C\C(=C/C(=O)O)CC(=O)O)/C(C)=C\C=C(/C)C(=O)O` (stereo not given), the fold change was 0.975 (inactive). In the case of `CCCCCC(=O)N[C@H]1CCOC1=O`, the fold change is reported as 0.883 (inactive). In the case of `CCCCC/C=C\C/C=C\C/C=C\C/C=C\CCCC(=O)NCc1ccoc1`, the fold change is reported as 0.985 (inactive). For `CO/C1=C\C(C)=C\[C@@H](C)[C@@H](O)[C@@H](C)C/C(C)=C/C=C/[C@H](OC)[C@@H]([C@@H](C)[C@@H](O)[C@H](C)[C@@]2(O)C[C@@H](O)[C@H](C)[C@@H](C(C)C)O2)OC1=O`, the fold change was 1.05 (inactive). In the case of `CCCCC/C=C\C/C=C\C/C=C\C/C=C\CCCC(=O)NC1CC1`, the fold change is reported as 1.01 (inactive).

Same assay, conditions: A549 miR-34 inducible, Hoechst nuclei count, 48 h; measured here: relative caspase fold change +Dox/-Dox
Compound `CCCCC/C=C\C/C=C\C/C=C\C/C=C\CCCC(=O)OCCN` has a fold change of 0.893. With `CCCCCCCC/C=C\CCCCCCCC(=O)Nc1ccccc1` the fold change was 0.81. In the case of `Cc1cc(C(C#N)c2ccc(Cl)cc2)c(Cl)cc1NC(=O)c1cc(I)cc(I)c1O` (stereo not given), the fold change is reported as 0.325 and 0.48 and 1.33. In the case of `CCCCC/C=C\C/C=C\C/C=C\C/C=C\CCCC(=O)N[C@@H](C)CO`, the fold change is reported as 0.734. With `N[C@H]1C[C@@H]1c1ccccc1` the fold change was 1.15 and 1.49.
